Counter-ions that a name gives are not always drawn.
Columns and labels:
Conditions in all cases: treatment time: 24 h
A549-ACTB-RAB5A [1] = assay: lowest phenotypically active concentration; higher = less potent
Procedure, shortened: (§1)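 Fifteen reporter lines derived from A549, HepG2 and WPMY1 cells by gene editing, carrying BFP for segmentation plus GFP and RFP/FusionRed markers, were exposed to 0.3, 1, 3 or 9 µM for 24 h in four wells each and imaged live. Live-cell features from each well were normalised to solvent control wells. A well set counted as deviating when ≥3 of 4 wells lay beyond the 95th percentile of control Euclidean distances, and as reproducible when the median replicate Pearson correlation exceeded the 95th percentile of non-replicates. Phenotypic activity was assigned only when both criteria were met.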

A549-CANX-COX4 [2] = assay: as above
Procedure, shortened: as §1

A549-GM130-SQSTM1 [3] = assay: as above
Procedure, shortened: as §1

A549-TP53BP1-CLTA [4] = assay: as above
Procedure, shortened: as §1

A549-TUBA1B-RELA [5] = assay: as above
Procedure, shortened: as §1

A549-ACTB-RAB5A [6] = assay: phenotypically active (imaging signature differs from DMSO and reproducible) at any of 0.3-9 uM (binary (1 = active, 0 = inactive)); higher = active
Procedure, shortened: as §1

A549-CANX-COX4 [7] = assay: as above
Procedure, shortened: as §1

A549-GM130-SQSTM1 [8] = assay: as above
Procedure, shortened: as §1

A549-TP53BP1-CLTA [9] = assay: as above
Procedure, shortened: as §1

A549-TUBA1B-RELA [10] = assay: as above
Procedure, shortened: as §1

HepG2-ACTB-RAB5A = assay: as above
Procedure, shortened: as §1

HepG2-CANX-COX4 = assay: as above
Procedure, shortened: as §1

HepG2-GM130-SQSTM1 = assay: as above
Procedure, shortened: as §1

HepG2-TP53BP1-CLTA = assay: as above
Procedure, shortened: as §1

HepG2-TUBA1B-RELA = assay: as above
Procedure, shortened: as §1

WPMY1-ACTB-RAB5A = assay: as above
Procedure, shortened: as §1

WPMY1-CANX-COX4 = assay: as above
Procedure, shortened: as §1

WPMY1-GM130-SQSTM1 = assay: as above
Procedure, shortened: as §1

WPMY1-TP53BP1-CLTA = assay: as above
Procedure, shortened: as §1

WPMY1-TUBA1B-RELA = assay: as above
Procedure, shortened: as §1

Row | SMILES | lowest phenotypically active concentration (A549-ACTB-RAB5A [1]) [µM] | lowest phenotypically active concentration (A549-CANX-COX4 [2]) [µM] | lowest phenotypically active concentration (A549-GM130-SQSTM1 [3]) [µM] | lowest phenotypically active concentration (A549-TP53BP1-CLTA [4]) [µM] | lowest phenotypically active concentration (A549-TUBA1B-RELA [5]) [µM] | phenotypically active (A549-ACTB-RAB5A [6]) | phenotypically active (A549-CANX-COX4 [7]) | phenotypically active (A549-GM130-SQSTM1 [8]) | phenotypically active (A549-TP53BP1-CLTA [9]) | phenotypically active (A549-TUBA1B-RELA [10]) | phenotypically active (HepG2-ACTB-RAB5A) | phenotypically active (HepG2-CANX-COX4) | phenotypically active (HepG2-GM130-SQSTM1) | phenotypically active (HepG2-TP53BP1-CLTA) | phenotypically active (HepG2-TUBA1B-RELA) | phenotypically active (WPMY1-ACTB-RAB5A) | phenotypically active (WPMY1-CANX-COX4) | phenotypically active (WPMY1-GM130-SQSTM1) | phenotypically active (WPMY1-TP53BP1-CLTA) | phenotypically active (WPMY1-TUBA1B-RELA)
1 | CN[C@H]1CC[C@@H](c2ccc(Cl)c(Cl)c2)c2ccccc21 [sertraline] | 1 | 9 | 3 | 9 | 1 | 1 (active) | 1 (active) | 1 (active) | 1 (active) | 1 (active) | 1 (active) | 1 (active) | 1 (active) | 1 (active) | 1 (active) | 1 (active) | 1 (active) | 1 (active) | 1 (active) | 1 (active)
2 | Cc1cn(CCN2CCN(c3ccccc3-c3cc(C#N)cc(C(=O)NCCCN4CCCC4)c3)CC2)c2ccccc12 | 1 | 3 | 1 | 3 | 1 | 1 (active) | 1 (active) | 1 (active) | 1 (active) | 1 (active) | 1 (active) | 1 (active) | 1 (active) | 1 (active) | 1 (active) | 1 (active) | 1 (active) | 1 (active) | 1 (active) | 1 (active)
3 | NC(=O)Nc1cc(-c2cccc(F)c2)sc1C(=O)N[C@H]1CCCNC1 [AZD 7762 hydrochloride] | 1 | 1 | ≤ 0.3 | ≤ 0.3 | ≤ 0.3 | 1 (active) | 1 (active) | 1 (active) | 1 (active) | 1 (active) | 1 (active) | 1 (active) | 1 (active) | 1 (active) | 1 (active) | 1 (active) | 1 (active) | 1 (active) | 1 (active) | 1 (active)
4 | Cc1cc(Nc2cc(N3CCN(C)CC3)nc(Sc3ccc(NC(=O)C4CC4)cc3)n2)[nH]n1 | ≤ 0.3 | ≤ 0.3 | ≤ 0.3 | ≤ 0.3 | ≤ 0.3 | 1 (active) | 1 (active) | 1 (active) | 1 (active) | 1 (active) | 1 (active) | 1 (active) | 1 (active) | 1 (active) | 1 (active) | 1 (active) | 1 (active) | 1 (active) | 1 (active) | 1 (active)
5 | C/C=C1\NC(=O)[C@H]2CSSCCC=C[C@H](CC(=O)N[C@H](C(C)C)C(=O)N2)OC(=O)[C@H](C(C)C)NC1=O | ≤ 0.3 | ≤ 0.3 | ≤ 0.3 | ≤ 0.3 | ≤ 0.3 | 1 (active) | 1 (active) | 1 (active) | 1 (active) | 1 (active) | 1 (active) | 1 (active) | 1 (active) | 1 (active) | 1 (active) | 1 (active) | 1 (active) | 1 (active) | 1 (active) | 1 (active)
6 | O=C(CCCc1ccc(-c2ccccc2F)cc1)Nc1ccc(O)cc1 | 1 | 1 | 1 | 1 | 1 | 1 (active) | 1 (active) | 1 (active) | 1 (active) | 1 (active) | 1 (active) | 1 (active) | 1 (active) | 1 (active) | 1 (active) | 1 (active) | 1 (active) | 1 (active) | 1 (active) | 1 (active)
7 | O=C(NC(NC(=S)Nc1ccc(F)c([N+](=O)[O-])c1)C(Cl)(Cl)Cl)C(c1ccccc1)c1ccccc1 (stereo not given) | 3 | 9 | 3 | 9 | 9 | 1 (active) | 1 (active) | 1 (active) | 1 (active) | 1 (active) | 1 (active) | 1 (active) | 1 (active) | 1 (active) | 1 (active) | 1 (active) | 1 (active) | 1 (active) | 1 (active) | 1 (active)
8 | Nc1ccn([C@@H]2O[C@H](CO)[C@@H](O)[C@@H]2O)c(=O)n1 [cytarabine] | ≤ 0.3 | ≤ 0.3 | ≤ 0.3 | ≤ 0.3 | ≤ 0.3 | 1 (active) | 1 (active) | 1 (active) | 1 (active) | 1 (active) | 1 (active) | 1 (active) | 1 (active) | 1 (active) | 1 (active) | 1 (active) | 1 (active) | 1 (active) | 1 (active) | 1 (active)
9 | CNC(=O)Nc1ccc(-c2nc(N3CC4CCC(C3)O4)c3cnn(C4CCC5(CC4)OCCO5)c3n2)cc1 | ≤ 0.3 | ≤ 0.3 | ≤ 0.3 | ≤ 0.3 | ≤ 0.3 | 1 (active) | 1 (active) | 1 (active) | 1 (active) | 1 (active) | 1 (active) | 1 (active) | 1 (active) | 1 (active) | 1 (active) | 1 (active) | 1 (active) | 1 (active) | 1 (active) | 1 (active)
10 | COc1cc(/C=C/C(=O)N2CCC=CC2=O)cc(OC)c1OC [Piperlongumine] | 3 | 9 | 3 | 9 | 9 | 1 (active) | 1 (active) | 1 (active) | 1 (active) | 1 (active) | 1 (active) | 1 (active) | 1 (active) | 1 (active) | 1 (active) | 1 (active) | 1 (active) | 1 (active) | 1 (active) | 1 (active)
11 | Cc1ccc([N+](=O)[O-])cc1S(=O)(=O)N(C)/N=C/c1cnc2ccc(Br)cn12 | ≤ 0.3 | ≤ 0.3 | ≤ 0.3 | ≤ 0.3 | ≤ 0.3 | 1 (active) | 1 (active) | 1 (active) | 1 (active) | 1 (active) | 1 (active) | 1 (active) | 1 (active) | 1 (active) | 1 (active) | 1 (active) | 1 (active) | 1 (active) | 1 (active) | 1 (active)
12 | O=C(CCCCCCC(=O)Nc1ccccc1)NO | ≤ 0.3 | 1 | 1 | 1 | 1 | 1 (active) | 1 (active) | 1 (active) | 1 (active) | 1 (active) | 1 (active) | 1 (active) | 1 (active) | 1 (active) | 1 (active) | 1 (active) | 1 (active) | 1 (active) | 1 (active) | 1 (active)
13 | CC(=O)NCC(=O)N1[C@@H]2CC[C@H]1c1ccc(Nc3ncc(C(F)(F)F)c(NC4CCC4)n3)cc12 | ≤ 0.3 | ≤ 0.3 | ≤ 0.3 | ≤ 0.3 | ≤ 0.3 | 1 (active) | 1 (active) | 1 (active) | 1 (active) | 1 (active) | 1 (active) | 1 (active) | 1 (active) | 1 (active) | 1 (active) | 1 (active) | 1 (active) | 1 (active) | 1 (active) | 1 (active)
14 | COc1ccc(-c2ccc3ncc4c(c3c2)n(-c2ccc(N3CCNCC3)c(C(F)(F)F)c2)c(=O)n4C)cn1 | ≤ 0.3 | ≤ 0.3 | ≤ 0.3 | ≤ 0.3 | ≤ 0.3 | 1 (active) | 1 (active) | 1 (active) | 1 (active) | 1 (active) | 1 (active) | 1 (active) | 1 (active) | 1 (active) | 1 (active) | 1 (active) | 1 (active) | 1 (active) | 1 (active) | 1 (active)
15 | COc1c(Nc2cc(C)[nH]n2)nc(Sc2ccc(S(=O)(=O)Cc3cccc([N+](=O)[O-])c3F)cc2F)nc1N1CCOCC1 [Centrinone] | 3 | 3 | 1 | 3 | 3 | 1 (active) | 1 (active) | 1 (active) | 1 (active) | 1 (active) | 1 (active) | 1 (active) | 1 (active) | 1 (active) | 1 (active) | 1 (active) | 1 (active) | 1 (active) | 1 (active) | 1 (active)
16 | CC(=O)NC1=NN(C(C)=O)C(C)(c2ccccc2)S1 (stereo not given) | 3 | 3 | 9 | 9 | 3 | 1 (active) | 1 (active) | 1 (active) | 1 (active) | 1 (active) | 1 (active) | 1 (active) | 1 (active) | 1 (active) | 1 (active) | 1 (active) | 1 (active) | 1 (active) | 1 (active) | 1 (active)
17 | COc1ccc(N2C(=O)CSC2c2cccc(Br)c2)c(OC)c1 (stereo not given) | 3 | 9 | 9 | 3 | 9 | 1 (active) | 1 (active) | 1 (active) | 1 (active) | 1 (active) | 1 (active) | 1 (active) | 1 (active) | 1 (active) | 1 (active) | 1 (active) | 1 (active) | 1 (active) | 1 (active) | 1 (active)
18 | Nc1nc(Cl)nc2c1ncn2[C@H]1C[C@H](O)[C@@H](CO)O1 [cladribine] | 3 | 1 | 1 | 3 | 1 | 1 (active) | 1 (active) | 1 (active) | 1 (active) | 1 (active) | 1 (active) | 1 (active) | 1 (active) | 1 (active) | 1 (active) | 1 (active) | 1 (active) | 1 (active) | 1 (active) | 1 (active)
19 | O=C(CCCCCN1C(=O)c2cccc3cccc(c23)C1=O)NO [Scriptaid] | ≤ 0.3 | 1 | ≤ 0.3 | 1 | ≤ 0.3 | 1 (active) | 1 (active) | 1 (active) | 1 (active) | 1 (active) | 1 (active) | 1 (active) | 1 (active) | 1 (active) | 1 (active) | 1 (active) | 1 (active) | 1 (active) | 1 (active) | 1 (active)
20 | Cc1ccc(C(=O)N(CCCN)[C@@H](c2nc3cc(Cl)ccc3c(=O)n2Cc2ccccc2)C(C)C)cc1 [Ispinesib] | ≤ 0.3 | ≤ 0.3 | ≤ 0.3 | ≤ 0.3 | ≤ 0.3 | 1 (active) | 1 (active) | 1 (active) | 1 (active) | 1 (active) | 1 (active) | 1 (active) | 1 (active) | 1 (active) | 1 (active) | 1 (active) | 1 (active) | 1 (active) | 1 (active) | 1 (active)
